Common to all, as to settings: Compound concentration 20.0 uM, Protein concentration 2.0 uM, Result type QC Liability
The target in test [1] is Tyrosine-protein kinase ABL1 (Homo sapiens) (UniProt P00519).
Test [2] has as its target Cyclin-dependent kinase 2 (Homo sapiens) (UniProt P24941).
Test [3] concerns the target Casein kinase I isoform delta (Homo sapiens) (UniProt P48730).
Test [4] has as its target Glycogen synthase kinase-3 beta (Homo sapiens) (UniProt P49841).
The target of test [5] is Mitogen-activated protein kinase 1 (Homo sapiens) (UniProt P28482).
Test [6] addresses T1, Aurora kinase A (Homo sapiens) (UniProt O14965).
T1 sequence (whole entry): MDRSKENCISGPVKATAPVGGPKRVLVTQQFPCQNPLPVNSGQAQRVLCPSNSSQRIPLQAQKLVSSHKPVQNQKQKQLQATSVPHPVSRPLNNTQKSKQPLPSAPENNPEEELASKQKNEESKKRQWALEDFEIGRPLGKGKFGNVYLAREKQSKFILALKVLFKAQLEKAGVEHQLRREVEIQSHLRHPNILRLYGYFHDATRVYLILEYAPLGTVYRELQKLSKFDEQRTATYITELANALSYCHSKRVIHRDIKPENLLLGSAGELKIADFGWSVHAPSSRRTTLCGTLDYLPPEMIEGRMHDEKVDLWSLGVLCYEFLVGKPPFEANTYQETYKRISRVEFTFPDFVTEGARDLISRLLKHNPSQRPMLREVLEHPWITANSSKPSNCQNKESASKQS

SMILES strings stand for the structures. Values joined by “and” are separate entries in the source; they are usually repeats but may differ in a detail not shown here. Equal entries are not always repeated.

Glycogen synthase kinase-3 beta (Homo sapiens), sequence (P49841 whole entry, looked up): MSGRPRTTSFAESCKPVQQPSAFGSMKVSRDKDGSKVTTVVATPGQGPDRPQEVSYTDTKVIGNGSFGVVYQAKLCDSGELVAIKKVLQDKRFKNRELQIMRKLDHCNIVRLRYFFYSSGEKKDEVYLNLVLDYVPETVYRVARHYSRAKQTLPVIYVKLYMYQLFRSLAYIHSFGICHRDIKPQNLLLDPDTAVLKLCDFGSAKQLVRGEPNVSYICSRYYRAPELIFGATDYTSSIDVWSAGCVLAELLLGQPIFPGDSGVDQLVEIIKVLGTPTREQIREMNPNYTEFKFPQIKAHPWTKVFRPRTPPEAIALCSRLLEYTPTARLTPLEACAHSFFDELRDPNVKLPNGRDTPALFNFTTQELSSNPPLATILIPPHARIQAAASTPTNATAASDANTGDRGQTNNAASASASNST
Tyrosine-protein kinase ABL1 (Homo sapiens), sequence (P00519 whole entry): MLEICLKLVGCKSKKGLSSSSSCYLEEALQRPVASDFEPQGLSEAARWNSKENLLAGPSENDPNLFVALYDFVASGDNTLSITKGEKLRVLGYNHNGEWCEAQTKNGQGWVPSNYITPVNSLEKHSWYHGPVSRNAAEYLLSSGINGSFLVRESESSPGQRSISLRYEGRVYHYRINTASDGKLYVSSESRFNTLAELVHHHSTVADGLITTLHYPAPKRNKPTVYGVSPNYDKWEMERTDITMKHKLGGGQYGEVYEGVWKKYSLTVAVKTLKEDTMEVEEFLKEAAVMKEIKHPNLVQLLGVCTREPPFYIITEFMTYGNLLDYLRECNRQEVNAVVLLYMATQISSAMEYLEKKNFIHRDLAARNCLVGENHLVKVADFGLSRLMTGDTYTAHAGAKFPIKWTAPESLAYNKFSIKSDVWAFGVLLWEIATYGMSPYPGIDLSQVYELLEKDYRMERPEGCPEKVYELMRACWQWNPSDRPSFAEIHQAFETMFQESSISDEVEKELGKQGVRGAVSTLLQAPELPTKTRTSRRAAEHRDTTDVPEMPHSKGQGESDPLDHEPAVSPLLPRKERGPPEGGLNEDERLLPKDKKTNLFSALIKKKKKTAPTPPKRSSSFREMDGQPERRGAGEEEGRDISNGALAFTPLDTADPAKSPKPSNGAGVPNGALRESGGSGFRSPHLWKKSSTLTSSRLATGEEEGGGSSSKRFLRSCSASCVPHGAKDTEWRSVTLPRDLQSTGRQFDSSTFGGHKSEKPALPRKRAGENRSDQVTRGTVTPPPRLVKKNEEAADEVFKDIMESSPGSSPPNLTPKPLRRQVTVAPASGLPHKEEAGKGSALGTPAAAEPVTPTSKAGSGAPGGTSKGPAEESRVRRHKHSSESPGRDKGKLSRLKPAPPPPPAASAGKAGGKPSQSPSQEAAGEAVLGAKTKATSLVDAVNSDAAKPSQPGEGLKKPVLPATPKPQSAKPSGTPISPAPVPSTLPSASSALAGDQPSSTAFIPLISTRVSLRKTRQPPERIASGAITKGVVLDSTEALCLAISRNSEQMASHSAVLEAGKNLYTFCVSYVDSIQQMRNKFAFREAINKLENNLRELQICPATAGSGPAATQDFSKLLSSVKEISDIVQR
Casein kinase I isoform delta (Homo sapiens), sequence (P48730 whole entry, looked up, canonical isoform): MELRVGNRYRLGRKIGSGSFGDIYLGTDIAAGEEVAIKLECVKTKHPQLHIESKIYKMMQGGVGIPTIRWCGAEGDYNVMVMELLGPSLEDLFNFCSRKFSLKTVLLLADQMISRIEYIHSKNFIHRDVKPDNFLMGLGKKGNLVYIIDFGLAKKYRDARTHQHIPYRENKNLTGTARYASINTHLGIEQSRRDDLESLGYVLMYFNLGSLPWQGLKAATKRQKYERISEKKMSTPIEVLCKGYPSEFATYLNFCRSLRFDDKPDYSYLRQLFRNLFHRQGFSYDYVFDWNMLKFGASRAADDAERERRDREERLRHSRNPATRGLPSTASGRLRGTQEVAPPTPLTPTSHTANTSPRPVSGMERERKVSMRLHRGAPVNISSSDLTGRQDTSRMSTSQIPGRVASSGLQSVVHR
Mitogen-activated protein kinase 1 (Homo sapiens), sequence (P28482 whole entry): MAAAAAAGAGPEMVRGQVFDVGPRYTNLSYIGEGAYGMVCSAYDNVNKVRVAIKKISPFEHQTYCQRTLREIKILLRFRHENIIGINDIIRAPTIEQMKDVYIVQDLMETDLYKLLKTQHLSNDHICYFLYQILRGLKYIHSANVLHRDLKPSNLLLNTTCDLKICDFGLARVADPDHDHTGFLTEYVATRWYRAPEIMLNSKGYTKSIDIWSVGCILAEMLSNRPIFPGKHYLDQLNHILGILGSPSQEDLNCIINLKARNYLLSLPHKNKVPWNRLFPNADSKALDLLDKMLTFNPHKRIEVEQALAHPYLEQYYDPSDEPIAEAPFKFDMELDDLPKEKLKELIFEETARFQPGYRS

For orientation: ΔTm means the change in melting temperature against a reference sample. For `CCn1c(CNC(=O)c2ncc(C)nc2N)[n+](CC)c2ccc(C(=O)N(C)CCN(C)C)cc21`, the ΔTm in test [1] was 0.1 °C; in test [2] it was 0.39 °C; in test [3] it was 0.2 °C; in test [4], -0.02 °C; in test [5], 0.08 °C; in test [6] it was -0.29 °C.
For `O=S(=O)(Nc1ccc(C(O)(C(F)(F)F)C(F)(F)F)cc1)c1cccs1`, the ΔTm in test [1] is 0.41 °C; in test [2] it was 0.73 °C; in test [3], 0.38 °C; in test [4], -0.54 °C; in test [5] it was 1.04 °C; in test [6] it was 0.57 °C.
Take `COc1cc(Nc2cnc(C#N)c(O[C@H](C)CN(C)C)n2)ncc1-c1cnn(C)c1`: the shift in melting temperature (ΔTm) in test [1] came to 3.91 °C; in test [2], 0.23 °C; in test [3], 2.14 °C; in test [4] it was 3.03 °C; in test [5], 0.5 °C; in test [6] it was 1.18 °C.
Turning to `CC(C)C[C@H](NC(=O)[C@@H](O)[C@H](N)Cc1ccccc1)C(=O)O`, the ΔTm in test [1] was -0.05 °C; in test [2], 1.32 °C; in test [3] it was 0.13 °C; in test [4], 0.33 °C; in test [5], 0.15 °C; in test [6] it was -0.07 °C.
In the case of `C[C@H]1CN(C2COC2)CCN1c1ccc(Nc2cc(-c3ccnc(N4CCn5c(cc6c5CC(C)(C)C6)C4=O)c3CO)cn(C)c2=O)nc1`, the ΔTm in test [1] was 3.14 °C; in test [2] it was -0.09 °C; in test [3], 0.48 °C; in test [4] it was -0.54 °C; in test [5], -0.67 °C; in test [6], 1.75 °C.
As for `O=c1[nH]c(CS[C@H]2CC[C@H](O)CC2)nc2cc(OCC3CC3)cc(F)c12`, the shift in melting temperature (ΔTm) is 0.13 °C in test [1]; 0.95 °C in test [2]; 0.35 °C in test [3]; 0.78 °C in test [4]; 0.46 °C in test [5]; -0.03 °C in test [6].
Turning to `CCOc1cc(CC(=O)N[C@@H](CC(C)C)c2ccccc2N2CCCCC2)ccc1C(=O)O`, the shift in melting temperature (ΔTm) in test [1] was -0.58 °C; in test [2] it was 0.05 °C; in test [3], -0.05 °C; in test [4] it was 0.38 °C; in test [5], -0.15 °C; in test [6], -0.16 °C.
As for `COc1ncc(-c2cc(-c3ncc(CN4C[C@@H](C)O[C@@H](C)C4)o3)c3cn[nH]c3c2)cc1NS(C)(=O)=O`, the ΔTm in test [1] was 0.42 °C; in test [2], 0.2 °C; in test [3], 0.38 °C; in test [4], -0.36 °C; in test [5], 0.18 °C; in test [6] it was 1.26 °C.
Turning to `CC(=O)O[C@H]1C(=O)[C@@]2(C)[C@H]([C@H](OC(=O)c3ccccc3)[C@]3(O)C[C@H](OC(=O)[C@H](O)[C@@H](NC(=O)c4ccccc4)c4ccccc4)C(C)=C1C3(C)C)[C@]1(OC(C)=O)CO[C@@H]1C[C@@H]2O`, the ΔTm in test [1] is 0.38 °C; in test [2], 0.99 °C; in test [3], -0.22 °C; in test [4], -0.02 °C; in test [5], 0.57 °C; in test [6], -0.14 °C.
As to `NC(=O)C1CCCc2c1[nH]c1ccc(Cl)cc21` (stereo not given), the thermal shift (ΔTm) in test [1] is 0.05 °C; in test [2] it was 0.79 °C; in test [3], 0.23 °C; in test [4], -0.8 °C; in test [5], 0.44 °C; in test [6], 0.7 °C.
Consider `CCS(=O)(=O)Nc1cccc(Oc2cc(F)cc(Nc3ccc(I)cc3F)c2NS(=O)(=O)C2CC2)c1`, for which the ΔTm is 1.05 °C in test [1]; 0.19 °C in test [2]; 0.44 °C in test [3]; 2.25 °C in test [4]; -1.88 °C in test [5]; 0.23 °C in test [6].
Take `FC(F)(F)c1ccc(CNc2ccc(Cc3c[nH]c4ncc(Cl)cc34)cn2)cn1`: the thermal shift (ΔTm) is -2.59 °C in test [1]; 1.62 °C in test [2]; 1.05 °C in test [3]; -0.38 °C in test [4]; 0.93 °C in test [5]; 10.6 °C in test [6].
For `CCC(=O)N[C@H]1CC[C@@H](C(=O)N(C)c2ccc(-c3nc4ccccc4o3)cc2)C1`, the ΔTm in test [1] was 0.73 °C; in test [2], 0.83 °C; in test [3], 0.61 °C; in test [4], -0.48 °C; in test [5], 0.13 °C; in test [6] it was 0.03 °C.
Take `CC[C@H](CC(=O)O)n1c(=O)c2ncccc2n(Cc2cn(C)c3cc(C)cc(C)c23)c1=O`: the thermal shift (ΔTm) in test [1] was -0.39 °C and 0.26 °C; in test [2], 0.68 °C and 0.96 °C; in test [3] it was 0.28 °C and -0.08 °C; in test [4] it was -0.11 °C and -0.78 °C; in test [5], 0.08 °C and 0.23 °C; in test [6], -0.13 °C and 0.01 °C.
For the compound `CC1(C)CCN(C(=O)C2CN(c3c4c(nc5ccnn35)CCNCC4)C2)C1`, the shift in melting temperature (ΔTm) in test [1] was -0.37 °C; in test [2], 0.71 °C; in test [3] it was 0.26 °C; in test [4], -0.71 °C; in test [5] it was 0.08 °C; in test [6] it was -0.02 °C.
`COc1cnccc1Nc1nc(-c2nn(Cc3c(F)cc(OCCO)cc3F)c3ccccc23)ncc1OC`: the thermal shift (ΔTm) was -0.43 °C in test [1]; -0.62 °C in test [2]; -2.9 °C in test [3]; -5.93 °C in test [4]; -0.07 °C in test [5]; -1.95 °C in test [6].
For `Nc1ncnc2c1c(COc1cccc(Cl)c1)nn2C1CCOCC1`, the shift in melting temperature (ΔTm) in test [1] was 1.95 °C; in test [2], 0.26 °C; in test [3], 3.79 °C; in test [4] it was 0.11 °C; in test [5] it was 0.21 °C; in test [6], -4.79 °C.
Take `Cc1cc2c(-c3ccco3)cnc(N[C@@H]3CCN(C)C[C@H]3C(=O)NC3CCCCC3)c2[nH]c1=O`: the shift in melting temperature (ΔTm) was 0.07 °C in test [1]; 0.91 °C in test [2]; -0.09 °C in test [3]; -0.51 °C in test [4]; 0.54 °C in test [5]; 0.79 °C in test [6].
For `CC#CC(=O)N1CCN(c2nc(-c3ccc(Oc4ccccc4)cc3)c(C(N)=O)s2)CC1`, the thermal shift (ΔTm) in test [1] was -0.27 °C; in test [2], -1.44 °C; in test [3], -8 °C; in test [4] it was -2.57 °C; in test [5], -9.83 °C; in test [6] it was -1.3 °C.
As to `CC1CCN(C(=O)[C@@H](CCn2cccc2C#N)NS(=O)(=O)c2cccc3[nH]ccc23)CC1`, the shift in melting temperature (ΔTm) in test [1] is 0.25 °C; in test [2] it was 0.59 °C; in test [3] it was 0.33 °C; in test [4] it was -0.44 °C; in test [5], -8.81 °C; in test [6] it was 0.05 °C.
With `CCNc1ccc(-c2nn(-c3ccccc3C)c3c2C(C)Cc2nc(NC(=O)OC)sc2-3)cn1` (stereo not given), the ΔTm is 0.34 °C in test [1]; 0.64 °C in test [2]; 0.19 °C in test [3]; -0.97 °C in test [4]; -0.13 °C in test [5]; 1.08 °C in test [6].
Regarding `CC(C)(C)c1cc(NC(=O)c2csc(Nc3ccccn3)n2)no1`, the ΔTm in test [1] was 1.84 °C; in test [2] it was 0.49 °C; in test [3] it was 0.84 °C; in test [4] it was 0.22 °C; in test [5], 0.57 °C; in test [6], 1.27 °C.
Turning to `O=C(O)c1cc(-c2ccccc2)ccc1O`, the ΔTm was 0.56 °C in test [1]; 0.7 °C in test [2]; 0.85 °C in test [3]; -0.32 °C in test [4]; 0.04 °C in test [5]; 0.05 °C in test [6].
Take `Cc1c(NC(=O)COc2ccc(Cl)cc2C(=O)c2cc(F)cc(C(F)(F)F)c2)ccc(C(=O)O)c1F`: the shift in melting temperature (ΔTm) was -0.06 °C and 0.75 °C in test [1]; 0.5 °C and 0.58 °C in test [2]; 0.18 °C and 0.09 °C in test [3]; 1.73 °C and 2.32 °C in test [4]; 0.12 °C and 0.93 °C in test [5]; -0.24 °C and -1.26 °C in test [6].
In the case of `CCCS(=O)(=O)N[C@H]1C[C@@H](N(C)c2ncnc3[nH]ccc23)C1`, the thermal shift (ΔTm) was determined as 1.02 °C in test [1]; 0.96 °C in test [2]; 0.73 °C in test [3]; 1.39 °C in test [4]; 0.29 °C in test [5]; 3.25 °C in test [6].
As for `N#Cc1ccc(C#CC[C@@H](C#N)NC(=O)[C@@H]2CCCCN2)cc1F`, the ΔTm is -0.78 °C in test [1]; 0.23 °C in test [2]; 0.14 °C in test [3]; -0.69 °C in test [4]; 0.24 °C in test [5]; -0.05 °C in test [6].
For the compound `O=C(O)CCCN1CCC[C@H]1COc1ccc(Oc2ccc(Cl)cc2)cc1`, the ΔTm was 0.14 °C in test [1]; 0.25 °C in test [2]; -0.11 °C in test [3]; -0.15 °C in test [4]; -0.08 °C in test [5]; -0.43 °C in test [6].
Turning to `CN1CCN(c2ccc(-n3cc(-c4ccncc4OCC4CCNCC4)cn3)cc2)CC1`, the shift in melting temperature (ΔTm) in test [1] is 1.5 °C; in test [2] it was 1.21 °C; in test [3], 1.48 °C; in test [4] it was -0.06 °C; in test [5], 0.53 °C; in test [6], -0.52 °C.
With `CCCCC(C)(O)C/C=C/[C@H]1[C@H](O)CC(=O)[C@@H]1CCCCCCC(=O)O` (stereo not given in full), the thermal shift (ΔTm) is 0.39 °C in test [1]; 0.57 °C in test [2]; -0.02 °C in test [3]; 0.33 °C in test [4]; -0.33 °C in test [5]; -0.31 °C in test [6].
Consider `O=C1NC(=NCc2cccs2)SC1=Cc1ccc2ncccc2c1`, for which the ΔTm was 2.9 °C in test [1]; 0.75 °C in test [3]; 3.78 °C in test [4]; 0.66 °C in test [5]; -0.94 °C in test [6].
As for `CC1(C)C(=O)N([C@H]2CCc3c(O)cccc32)c2nc(Nc3cccc(CN4CCCC4)c3)ncc21`, the ΔTm was found to be 6.13 °C in test [2]; 2.09 °C in test [3]; 6.72 °C in test [4]; 5.19 °C in test [5]; 12.8 °C in test [6].
In the case of `COc1ccc(F)c(F)c1C(=O)c1cnc(NC2CCN(S(C)(=O)=O)CC2)nc1N`, the ΔTm was 0.33 °C in test [1]; 0.3 °C in test [3]; 7.07 °C in test [4]; 0.27 °C in test [5]; 0.02 °C in test [6].
For the compound `COc1cc2nc([C@@H]3CCCS(=O)(=O)C3)n(C)c2cc1NC(=O)c1cccc(C(C)(F)F)n1`, the ΔTm was 0.81 °C in test [1]; 0.09 °C in test [2]; 0.86 °C in test [3]; -1.39 °C in test [4]; 0.05 °C in test [5]; 1.82 °C in test [6].

The record behind these values is ChEMBL document CHEMBL5308504, “Tm Shift (DSF) assay results for EUbOPEN Chemogenomics Library” (2023).
